# Screening data deposited in PubChem by National Center for Advancing Translational Sciences (NCATS).
# IMPase Li cell = qHTS Assay for Identifying the Cell-Membrane Permeable IMPase Inhibitors: Potentiation with Lithium; Potency, µM (top dose mostly 59.4 µM), inactives show top-dose activity, negative = IMPase inhibition, most hits filed as inhibitors; 0.35% of 210,000 active; CHO-M1 cells, IP1 TR-FRET (IP-One), carbachol + lithium;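 further: IP1 builds up when IMPase is blocked and the TR-FRET signal falls; potency means the concentration at half of the fitted maximal effect; plate controls were basal vehicle for no effect and high inhibitor control for full effect; nearly all actives have a fitted effect of over 50% in size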
#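 Lithium-sensitised IP1 accumulation assay; M1-expressing CHO cells treated 30 min at 37C with compound. Competitive antibody detection by time-resolved FRET followed a 10 min room-temperature lysis step.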
# IMPase inh = qHTS Assay for Identifying the Cell-Membrane Permeable IMPase Inhibitors; Inositol monophosphatase 1 (Rattus norvegicus), P97697; CHO-M1 cells, IP1 accumulation, HTRF TR-FRET ratio; inhibition (IP1 accumulation), % at 46.1 µM; 120,000 tested, under 10 active; active means well fitted curve in the direction sought with a large enough effect in the signal ratio, not every such curve was filed as active; inconclusive means small, poorly fitted or top-dose-only effect, or a change in a side signal; inactive means no such curve, though single readings can be large or run the other way; the % refers to the signal ratio;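 further: cells stimulated with carbachol in lithium chloride buffer; plate controls were DMSO basal wells for no effect and reference inhibitor wells for full effect; higher means more IMPase inhibition seen as more IP1 and lower FRET ratio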
#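 In this qHTS, compounds (final up to 46 uM) act on CHO-M1 cells that are then activated through the M1 receptor with carbachol, in pH 7.4 buffer containing 50 mM LiCl, for 30 min. IP1 accumulation is quantified by the IP-One immunoassay.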
# ALDH1A1 inh = qHTS Assay for Inhibitors of Aldehyde Dehydrogenase 1 (ALDH1A1); Potency, µM (doses to about 75.3 µM), for the others: at the top dose activity, negative = inhibition, hits mostly inhibitors; AID 1030, 2008; 7.3% of 220,000 active; Aldehyde dehydrogenase 1A1 (Homo sapiens), P00352; Purified ALDH1A1, NADH fluorescence, propionaldehyde substrate; active means well fitted inhibition curve with a large enough effect, not every such curve was filed as active; inconclusive means small, poorly fitted or top-dose-only effect, or another doubt; inactive means no such curve, though single readings can be large or run the other way;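 further: potency means the concentration at half of the fitted maximal effect; plate controls were no enzyme wells and a reference inhibitor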
# HPGD inh = qHTS Assay for Inhibitors of HPGD (15-Hydroxyprostaglandin Dehydrogenase); 15-hydroxyprostaglandin dehydrogenase [NAD(+)] (Homo sapiens), P15428; purified HPGD, NADH fluorescence kinetic, PGE2 substrate; Potency, µM, for the others: at the top dose activity change, negative = inhibition, actives largely listed as inhibitors; 4.3% of 150,000 active; active means well fitted inhibition curve with a large enough effect, not every such curve was filed as active; inconclusive means small, poorly fitted or top-dose-only effect, or another doubt; inactive means no such curve, though single readings can be large or run the other way; further: potency means the concentration at half of the fitted maximal effect
# Target sequence (P15428 whole entry, looked up): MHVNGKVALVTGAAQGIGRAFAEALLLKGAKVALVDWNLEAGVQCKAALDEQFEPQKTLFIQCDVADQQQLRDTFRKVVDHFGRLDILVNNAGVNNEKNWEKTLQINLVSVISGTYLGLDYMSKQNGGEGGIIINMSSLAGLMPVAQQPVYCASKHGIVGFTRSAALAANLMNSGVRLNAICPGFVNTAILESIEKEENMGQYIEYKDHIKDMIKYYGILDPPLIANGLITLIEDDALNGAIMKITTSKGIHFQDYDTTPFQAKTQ
#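 NADH formation kinetics: reaction with 30 uM PGE2 and 1 mM NAD+ (final), 20 nM enzyme, Tris-HCl pH 8 with Tween 20, after 15 min compound preincubation at room temperature. Fluorescence change, last versus first of five reads.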
# NPSR antagonist = qHTS Assay for Antagonists of the Neuropeptide S Receptor: cAMP Signal Transduction | CHO-NPSR cells, cAMP TR-FRET, antagonist mode | Potency, µM (series often up to 38.3 µM), inactives show at the top dose activity change, negative = inhibition, most hits filed as inhibitors | 1% of 220,000 active; further: potency means the concentration at half of the fitted maximal effect; nearly all actives have a fitted effect of over 50% in size
# Target sequence (Q6W5P4 whole entry, looked up): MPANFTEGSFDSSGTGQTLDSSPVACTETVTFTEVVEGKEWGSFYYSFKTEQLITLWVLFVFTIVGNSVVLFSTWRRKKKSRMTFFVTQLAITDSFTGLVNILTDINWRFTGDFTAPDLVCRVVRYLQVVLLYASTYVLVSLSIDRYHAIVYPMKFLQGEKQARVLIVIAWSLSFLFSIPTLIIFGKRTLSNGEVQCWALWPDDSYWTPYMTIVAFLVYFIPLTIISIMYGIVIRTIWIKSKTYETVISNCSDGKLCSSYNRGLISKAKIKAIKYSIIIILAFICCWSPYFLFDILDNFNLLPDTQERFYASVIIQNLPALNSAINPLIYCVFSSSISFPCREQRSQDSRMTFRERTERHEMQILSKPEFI
# 12-hLO inh = qHTS Assay for Inhibitors of 12-hLO (12-human lipoxygenase); purified 12-hLO, xylenol orange hydroperoxide absorbance; 0.12% of 150,000 active; Potency, µM (series often up to 57.1 µM), for the others: top-dose activity change, negative = inhibition, actives largely listed as inhibitors; further: potency means the concentration at half of the fitted maximal effect; nearly all actives have a fitted effect of over 55% in size
#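 Purified human 12hLO (150 nM final) was preincubated with compounds for 15 min at room temperature in 25 mM Hepes pH 7.0, 0.01% Triton X-100, then reacted with 40 uM arachidonic acid for 30 min. Hydroperoxide was detected with ferrous iron/xylenol orange.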
# Numbers without * were called inactive; ? = inconclusive; / = no result given; [ ] = remark or other dose. Only some compounds are listed: those with a hit (about 8.9% of all), similar ones and a draw of the others. Unless noted, the call rests on the fitted dose curve; in most records, active means well fitted curve in the direction sought with a large enough effect; inconclusive means small, poorly fitted or top-dose-only effect, or another doubt; inactive means no such curve, though single readings can be large; an effect the other way counts as inactive or inconclusive. Unless noted, on the % scale 0 is the no-effect control and ±100 the full control effect.
SMILES,IMPase Li cell,IMPase inh,ALDH1A1 inh,HPGD inh,NPSR antagonist,12-hLO inh
O=C(C1CCCN(S(=O)(=O)c2ccc(F)cc2)C1)N1CCCC1 (configuration not stated),10.3%[38.3 µM],13.9,1.6%,2.1%,8.4%[46.1 µM],4.1%
Cn1c(Cn2nnc3ccccc32)nnc1SCC(=O)N1c2ccccc2Sc2ccccc21,9.5%[38.3 µM],-10.2,4.7%,-9.9%,-23.1%[46.1 µM],0.1%
O=C(Cn1ncc(Cl)c(Cl)c1=O)NCC1CCCCC1,-5.2%,/,22.4µM*,-8.2%,-48.4%,0.9%
O=[N+]([O-])c1ccccc1Oc1ccc(C(F)(F)F)cn1,3.8%,/,13.7%,/,0.4%,/
COc1ccc(-c2n[nH]c(=S)n2-c2ccc3c(c2)OCCO3)cc1,-8.3%,/,-8.8%,25.1µM*,-10.8%,-4.7%
Cc1cccc(C(=O)NCC2CCCO2)c1 (configuration not stated),5.3%,?,-1.1%,?,-2.9%[46.1 µM],4.9%
Nc1ccc2c3c(cccc13)C(=O)N(c1ccccc1)C2=O,-7.2%,/,28.2µM*,/,-27.9%,/
Cc1cc(C)c(S(=O)(=O)N2CCN(C(=O)N(C)C)CC2)c(C)c1,-19.1%,/,4.47µM*,/,31.5%,/
CC(C)c1onc(C(=O)NCCc2ccccc2)c1[N+](=O)[O-],6.5%,/,?,/,12.1%,/
CNC(=S)N(CCc1c(C)[nH]c2ccccc12)Cc1ccco1,8.7%,/,-4.9%,/,-20.6%,/
O=C(CCc1ccc(S(=O)(=O)N2CCOCC2)cc1)N/N=C/c1ccc(O)c(O)c1O,0.7%,/,12.6µM*,?,7.4%,-5.2%
Cc1cccc(C(=O)NN2C(=O)C3C(c4ccccc4)C=CC(c4ccccc4)C3C2=O)c1 (configuration not stated),25.5%[38.3 µM],15.2,2.0%,-9.1%,?,1.4%
Cc1c(C(=O)NC(=S)Nc2ccccc2N2CCCC2)cccc1[N+](=O)[O-],3.8%,/,?,-9.1%,-26.2%,-5.2%
O=C(CCNS(=O)(=O)c1cccc2nonc12)NC1CCCc2ccccc21 (configuration not stated),-3.4%[38.3 µM],5.4,14.1µM*,-4.9%,-8.9%[46.1 µM],0.4%
COc1ccc(Nc2cc(C)nc3ncnn23)c(OC)c1,-5.0%[38.3 µM],4.9,11.0%,15.8µM*,-6.4%[46.1 µM],-0.8%
O=C(O)CCc1ccc(-c2ccccc2)n1-c1cccc(O)c1,12.9%[38.3 µM],-4.6,?,-21.7%,-11.6%[46.1 µM],-9.8%
O=c1nc(N2CCOCC2)ccn1-c1nc(-c2ccccc2)oc1-c1ccccc1,-4.3%[38.3 µM],-0.5,-0.9%,-16.8%,-9.4%[46.1 µM],-0.2%
COc1ccc(NC2=CC(c3ccccc3)N(c3ccc(OC)cc3)C2=O)cc1 (configuration not stated),-7.5%,/,-13.7%,-11.7%,-9.4%,-0.6%
O=C1c2ccccc2-c2onc3ccc(N4CCCC4)c1c23,67.7%,/,22.4µM*,/,12.6µM*,/
O=C(Cn1c(=O)sc2ccccc21)N1CCOCC1,0.4%[38.3 µM],4.1,-7.0%,-3.8%,-9.5%[7.67 µM],-2.8%
COc1ccccc1-c1n[nH]c(=S)o1,?,?,?,-24.7%,26.0%[46.1 µM],-1.3%
CCn1nc2cc(C(=O)NCC34CC5CC(CC(C5)C3)C4)ccc2c1OC,?,6.9,17.8%,?,-11.0%[46.1 µM],-9.3%
Cc1ccc2c(C)cc(=S)[nH]c2c1,-11.8%,/,-10.8%,/,-17.5%,/
CCc1cccc(NC(=O)CSc2nc3c(c(=O)[nH]2)CCCC3)c1,0.8%,/,3.3%,10µM*,9.1%,-3.4%
Cc1ccccc1-n1c(SCC(=O)Nc2ccccc2)nc2nc3c(cc2c1=O)CCCC3,1.8%,1.1,7.94µM*,-5.9%,-21.4%[46.1 µM],-4.6%
SMILES,IMPase Li cell,IMPase inh,ALDH1A1 inh,HPGD inh,NPSR antagonist,12-hLO inh
COc1ccc(S(=O)(=O)Nc2ccccc2C(=O)O)cc1,/,/,?,?,/,-3.8%
CN(C)/C=N/c1sc2c(c1C#N)CCCC2,11.4%,/,2µM*,/,1.6%,/
CCn1c(/C=C/N(C(C)=O)c2ccccc2)[n+](CC)c2ccc(Cl)cc21,17.5%,2.9,2.3%,-1.4%,3.1%,-0.9%
Nc1nc(NCC2CCCO2)nc(NCC2CCCO2)c1[N+](=O)[O-] (configuration not stated),0.0%,/,?,-5.4%,8.2%,1.1%
CCN(CC)S(=O)(=O)c1ccc(NC(=O)COC(=O)CCc2cc(OC)c(OC)c(OC)c2)cc1,3.1%,6.1,2.51µM*,-4.5%,22.3%,2.1%
COC(=O)c1ccccc1NC(=O)c1ccccc1SC,20.7%,-4.6,-3.8%,-30.3%,-5.8%[46.1 µM],-7.1%
COc1cc(/C=C(\C#N)C(=O)NCC2CCCO2)ccc1OCC(=O)O (configuration not stated),0.6%,/,?,/,-18.5%,/
CCN(Cc1ccccc1)c1ccc(/C=N/NC(=O)c2cccc(S(=O)(=O)N3CCOCC3)c2)cc1,-1.2%,/,?,?,-1.8%,-0.2%
N#CCC(=O)NN=C1CCCCCCCCCCC1,9.0%[38.3 µM],3.4,3.16µM*,-11.7%,-5.3%[46.1 µM],-0.4%
Cc1nnc(NC(=O)c2cc3n(n2)C(C(F)(F)F)CC(C2CC2)N3)s1 (configuration not stated),3.0%[38.3 µM],0.0,15.6%,0.3%,-3.8%[46.1 µM],-3.1%
COc1ccc(-c2nn(-c3ccccc3)cc2/C=N/NC(=O)c2ccc3c(c2)OCO3)cc1,2.4%[38.3 µM],0.0,?,?,-17.6%[46.1 µM],-3.8%
N#CC1=C(N)NC(SCC(=O)Nc2ccccc2)=C(C#N)C12CCCCC2,3.8%,-2.7,25.1µM*,-25.9%,-9.4%[46.1 µM],-4.8%
CN1Cc2c(N3CCOCC3)nc3sc(C(=O)c4ccc(Br)cc4)c(N)c3c2CC1(C)C,/,/,/,/,12.6µM*,/
O=C(/C(=N\Nc1ccc([N+](=O)[O-])cc1)Sc1nnnn1-c1ccccc1)c1ccccc1,12.3%,/,3.16µM*,-11.2%,-49.3%,-5.2%
O=C(Nc1cccc2c1C(=O)NC2=O)c1ccc(N2C(=O)CCC2=O)cc1,?,/,?,/,-22.8%,/
O=c1c2c3nc4ccccc4nc3n(Cc3ccccc3)c2ncn1Cc1ccco1,12.3%[38.3 µM],-7.3,?,?,10µM*,?
Cc1cc2nc(Sc3c([N+](=O)[O-])nc(C)n3Cc3ccccc3)[nH]c2cc1C,7.6%,-4.0,1.12µM*,-22.2%,-57.0%,-5.0%
CCCc1ccc(-c2cc(C(=O)NC3=NCCS3)c3ccccc3n2)cc1,/,-8.8,2.1%,/,?,1.9%
